# Experimental data reported in PubChem BioAssay (NCATS).
# Unmarked numbers belong to inactive results. Inconclusive results are not listed. Where a call stands in place of a potency, no number is given. Active and inactive are the calls of the source. Unless noted, the call rests on the fitted dose curve; in most records, active means well fitted curve in the direction sought with a large enough effect; inconclusive means small, poorly fitted or top-dose-only effect, or another doubt; inactive means no such curve, though single readings can be large; an effect the other way counts as inactive or inconclusive.
# What was measured:
# [1] = biological target: Rap guanine nucleotide exchange factor 3 (Homo sapiens) (UniProt O95398); assay: Confirmatory qHTS for agonist of cAMP-regulated guanine nucleotide exchange factor 3 (EPAC1) (AID 1645881);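 further: EPAC1 catalysed release of BODIPY-GDP from Rap1B seen as fluorescence loss; nearly all actives have a fitted effect of over 75% in size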
# [2] = biological target: Rap guanine nucleotide exchange factor 4 (Homo sapiens) (UniProt Q8WZA2); assay: Confirmatory qHTS for agonist of cAMP-regulated guanine nucleotide exchange factor 4 (EPAC2) (AID 1645884);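 further: nucleotide exchange releases bodipy-GDP from Rap1 and this lowers its fluorescence; nearly all actives have a fitted effect of over 65% in size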
# [3] = biological target: Rap guanine nucleotide exchange factor 4 (Homo sapiens) (UniProt Q8WZA2); assay: Confirmatory qHTS for antagonist of cAMP-regulated guanine nucleotide exchange factor 4 (EPAC2) (AID 1645885); further: nearly all actives have a fitted effect of over 25% in size; further: potency means the concentration at half of the fitted maximal effect
# [4] = biological target: Rap guanine nucleotide exchange factor 3 (Homo sapiens) (UniProt O95398); assay: Confirmatory qHTS for antagonist of cAMP-regulated guanine nucleotide exchange factor 3 (EPAC1) (AID 1645880); conditions: EPAC1 Rap1B-BODIPY-GDP exchange, fluorescence; activity, negative = inhibition: at 115 µM (top of the series); further: nearly all actives have a fitted effect of over 55% in size; further: potency means the concentration at half of the fitted maximal effect
# Procedure, shortened: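 Released BODIPY-GDP fluoresces less than Rap1-bound BODIPY-GDP; the signal is followed at 480/540 nm at 5-min intervals over 30 min, after 5 min at room temperature. Reactions contain 100 nM EPAC1, 250 nM RAP1B-BODIPY-GDP and 50 uM GDP; results are normalized to ATA and DMSO.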
# [5] = biological target: Rap guanine nucleotide exchange factor 3 (Homo sapiens) (UniProt O95398); assay: Counterscreen qHTS for antagonist of cAMP-regulated guanine nucleotide exchange factor 3 (EPAC1) (AID 1645888)
# Procedure, shortened: (§1)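 Measured: fluorescence of BODIPY-GDP bound to Rap1B, which falls as exchange proceeds. Conditions include 50 uM competing GDP, 5 and 30 min reads, and a later cAMP challenge for antagonist detection.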
# [6] = NCATS anti-infectives library activity on HEK293 viability as a counter-qHTS vs the C. elegans viability qHTS (AID 1745854)
# Procedure, shortened: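 CellTiter-Glo luminescence, read on a CCD imager, scored viability of HEK293 cells after 24 hr compound exposure at 37C. Library tested in several concentrations, 1:5 steps, up to 41.7 uM; digitonin served as control.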
# [7] = biological target: Rap guanine nucleotide exchange factor 3 (Homo sapiens) (UniProt O95398); assay: Counterscreen qHTS for agonist of cAMP-regulated guanine nucleotide exchange factor 3 (EPAC1) (AID 1645889); further: nearly all actives have a fitted effect of over 40% in size
# Procedure, shortened: as §1
# [8] = biological target: Tyrosyl-DNA phosphodiesterase 1 (Homo sapiens) (UniProt Q9NUW8); assay: Confirmation Assay for Inhibitors of Tyrosyl-DNA Phosphodiesterase (TDP1) (AID 489007); conditions: recombinant human TDP1 enzymatic activity, dose-response; further: potency means the concentration at half of the fitted maximal effect; nearly all actives have a fitted effect of over 40% in size
# Procedure, shortened: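 AlphaScreen read-out: streptavidin donor and anti-FITC acceptor beads (10 ug/ml) bind intact substrate, so Tdp1 removal of tyrosine-FITC lowers signal. Enzyme 1 nM, substrate 15 nM, 5 min reaction at room temperature after 15 min compound preincubation.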
# [9] = AP1 Signaling Pathway (AID 357; active means well fitted curve in either direction with a large enough effect, not every such curve was filed as active;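 further: ME-180 reporter cells stimulated with EGF at its EC50 level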); conditions: ME-180 (cervical carcinoma) AP-1-bla reporter, EGF-induced, beta-lactamase ratio, 5 h; at 7.69 µM (top of the series) unless noted
# Procedure, shortened: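 Beta-lactamase reporter under AP-1 response element, ME-180 background. Stimulus: EC50 EGF. Compound exposure 5 h, 37 °C. Detection: CCF4, 2.5 h RT, 460/530 nm. Values: AC50 from titration.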
# [10] = Stat Signaling Pathway (AID 446; active means well fitted curve in either direction with a large enough effect, not every such curve was filed as active;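 further: ME-180 cervical cancer cells given 40 pM IL-6 alongside compound; SIE-controlled beta-lactamase reporter measured as 460/530 nm FRET emission ratio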)
# Procedure, shortened: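 Emission at 460 and 530 nm (excitation 405 nm) reports SIE-controlled beta-lactamase in ME-180 cells. Cells received compound with 40 pM IL-6 for 5 hrs at 37 C; data scaled between 300 pM IL-6 and 125 nM JAK-inhibitor controls.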
# [11] = biological target: Glucocorticoid receptor (Homo sapiens) (UniProt P04150); assay: GR-GFP Redistribution (AID 450;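 active means compounds whose dose series gives a full or clear partial fitted curve of increased nuclear translocation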; further: potency means the concentration at half of the fitted maximal effect); conditions: U2OS GR-GFP nuclear translocation, laser cytometry, 2 h
# Sequence of Glucocorticoid receptor (Homo sapiens) (P04150 whole entry, looked up): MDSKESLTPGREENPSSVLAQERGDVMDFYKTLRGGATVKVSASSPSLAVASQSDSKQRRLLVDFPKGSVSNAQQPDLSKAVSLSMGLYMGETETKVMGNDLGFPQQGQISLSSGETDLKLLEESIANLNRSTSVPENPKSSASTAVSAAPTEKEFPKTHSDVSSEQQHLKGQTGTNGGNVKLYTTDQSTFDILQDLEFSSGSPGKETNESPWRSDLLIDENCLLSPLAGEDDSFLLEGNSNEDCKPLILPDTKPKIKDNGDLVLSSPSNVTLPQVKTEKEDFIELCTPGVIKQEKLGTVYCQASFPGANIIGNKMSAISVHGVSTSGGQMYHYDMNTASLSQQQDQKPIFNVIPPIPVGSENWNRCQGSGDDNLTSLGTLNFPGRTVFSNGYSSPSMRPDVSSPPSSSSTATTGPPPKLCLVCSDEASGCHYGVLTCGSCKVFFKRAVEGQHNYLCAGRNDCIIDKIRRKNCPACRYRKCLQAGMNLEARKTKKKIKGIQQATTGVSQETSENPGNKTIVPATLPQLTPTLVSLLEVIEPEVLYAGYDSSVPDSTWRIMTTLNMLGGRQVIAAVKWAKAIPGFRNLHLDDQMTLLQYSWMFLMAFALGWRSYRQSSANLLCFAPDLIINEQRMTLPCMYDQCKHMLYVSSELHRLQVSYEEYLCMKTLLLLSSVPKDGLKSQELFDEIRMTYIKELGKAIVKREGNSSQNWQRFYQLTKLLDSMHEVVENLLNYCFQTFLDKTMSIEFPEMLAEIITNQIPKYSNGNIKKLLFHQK
# Sequence of Rap guanine nucleotide exchange factor 4 (Homo sapiens) (Q8WZA2 whole entry, looked up): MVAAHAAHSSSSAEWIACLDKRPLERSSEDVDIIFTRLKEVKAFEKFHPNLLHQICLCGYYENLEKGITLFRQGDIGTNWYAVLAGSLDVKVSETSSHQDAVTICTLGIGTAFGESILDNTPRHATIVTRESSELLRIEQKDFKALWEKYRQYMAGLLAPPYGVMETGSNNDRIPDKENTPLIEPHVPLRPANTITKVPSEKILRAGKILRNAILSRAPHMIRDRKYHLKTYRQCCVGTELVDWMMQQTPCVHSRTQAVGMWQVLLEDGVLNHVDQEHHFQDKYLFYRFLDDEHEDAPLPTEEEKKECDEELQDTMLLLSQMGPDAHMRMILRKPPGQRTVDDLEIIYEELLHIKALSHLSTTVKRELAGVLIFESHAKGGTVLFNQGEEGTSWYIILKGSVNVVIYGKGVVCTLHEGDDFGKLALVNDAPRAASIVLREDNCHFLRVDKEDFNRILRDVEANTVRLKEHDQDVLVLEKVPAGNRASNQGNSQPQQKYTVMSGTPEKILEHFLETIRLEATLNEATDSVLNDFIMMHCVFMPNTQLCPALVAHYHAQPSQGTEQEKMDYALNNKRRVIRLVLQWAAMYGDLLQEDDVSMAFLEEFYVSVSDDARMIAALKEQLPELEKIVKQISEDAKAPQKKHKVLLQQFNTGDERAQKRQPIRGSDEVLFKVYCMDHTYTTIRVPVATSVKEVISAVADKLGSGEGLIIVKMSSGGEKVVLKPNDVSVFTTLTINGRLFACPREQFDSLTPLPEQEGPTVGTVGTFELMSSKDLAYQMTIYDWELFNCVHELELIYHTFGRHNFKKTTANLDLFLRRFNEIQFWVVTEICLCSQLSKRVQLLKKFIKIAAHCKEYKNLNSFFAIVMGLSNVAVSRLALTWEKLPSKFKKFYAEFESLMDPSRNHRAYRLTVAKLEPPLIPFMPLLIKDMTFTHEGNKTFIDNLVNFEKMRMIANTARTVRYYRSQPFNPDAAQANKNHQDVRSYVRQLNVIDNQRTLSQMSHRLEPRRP
# Sequence of Rap guanine nucleotide exchange factor 3 (Homo sapiens) (O95398 whole entry, looked up): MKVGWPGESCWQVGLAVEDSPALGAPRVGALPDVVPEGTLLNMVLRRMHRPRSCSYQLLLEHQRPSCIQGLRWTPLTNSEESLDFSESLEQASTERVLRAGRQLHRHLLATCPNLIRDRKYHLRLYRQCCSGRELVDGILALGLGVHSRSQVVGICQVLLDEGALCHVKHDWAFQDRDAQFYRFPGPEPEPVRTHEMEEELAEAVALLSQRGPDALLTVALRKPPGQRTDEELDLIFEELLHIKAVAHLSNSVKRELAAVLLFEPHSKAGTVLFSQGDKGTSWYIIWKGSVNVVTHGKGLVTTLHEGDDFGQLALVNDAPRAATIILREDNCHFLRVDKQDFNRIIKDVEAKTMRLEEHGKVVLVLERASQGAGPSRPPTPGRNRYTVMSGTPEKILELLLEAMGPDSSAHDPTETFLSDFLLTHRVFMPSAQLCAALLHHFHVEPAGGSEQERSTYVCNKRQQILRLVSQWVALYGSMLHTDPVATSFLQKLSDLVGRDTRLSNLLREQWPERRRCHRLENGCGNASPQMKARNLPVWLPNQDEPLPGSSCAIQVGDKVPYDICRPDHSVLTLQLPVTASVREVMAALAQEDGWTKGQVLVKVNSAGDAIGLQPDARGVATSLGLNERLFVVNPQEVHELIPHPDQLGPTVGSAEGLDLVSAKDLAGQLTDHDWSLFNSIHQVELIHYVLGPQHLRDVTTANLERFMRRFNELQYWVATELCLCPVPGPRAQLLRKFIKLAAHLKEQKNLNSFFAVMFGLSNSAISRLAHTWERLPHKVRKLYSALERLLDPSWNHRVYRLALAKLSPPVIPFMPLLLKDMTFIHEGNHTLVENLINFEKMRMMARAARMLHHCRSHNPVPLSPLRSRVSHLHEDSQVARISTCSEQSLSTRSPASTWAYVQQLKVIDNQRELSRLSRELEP
# Sequence of Tyrosyl-DNA phosphodiesterase 1 (Homo sapiens) (Q9NUW8 whole entry, looked up): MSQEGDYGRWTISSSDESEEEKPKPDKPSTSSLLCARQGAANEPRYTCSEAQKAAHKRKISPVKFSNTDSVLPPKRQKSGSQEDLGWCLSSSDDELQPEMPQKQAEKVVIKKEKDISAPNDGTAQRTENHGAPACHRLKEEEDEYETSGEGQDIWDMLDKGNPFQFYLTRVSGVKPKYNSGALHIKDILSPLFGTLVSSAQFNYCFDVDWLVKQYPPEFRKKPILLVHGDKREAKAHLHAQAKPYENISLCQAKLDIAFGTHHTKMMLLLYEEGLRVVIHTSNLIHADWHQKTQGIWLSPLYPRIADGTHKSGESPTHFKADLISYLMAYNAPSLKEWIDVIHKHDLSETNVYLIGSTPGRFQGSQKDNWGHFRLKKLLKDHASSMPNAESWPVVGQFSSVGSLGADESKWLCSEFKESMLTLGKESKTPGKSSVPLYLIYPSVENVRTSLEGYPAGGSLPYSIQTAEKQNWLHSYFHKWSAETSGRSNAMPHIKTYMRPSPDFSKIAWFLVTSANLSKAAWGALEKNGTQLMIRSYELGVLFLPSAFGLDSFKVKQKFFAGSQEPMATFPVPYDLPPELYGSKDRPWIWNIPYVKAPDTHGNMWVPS
compound,measurement,setting,value
Cn1c(SCC(=O)c2ccc3c(c2)Cc2ccccc2-3)nnc1-c1ccccc1,Potency,[1],inactive
same,activation,[2],"0% [at 17.1 µM, percent relative to cAMP agonist control]"
same,Potency,[3],inactive
COc1cccc(Nc2nnc(-c3cc4ccc(O)cc4oc3=O)s2)c1,Potency,[4],inactive
same,Potency,[5],inactive
same,Potency,[6],inactive
Cc1ccc(Nc2nc3nonc3[nH]c2=O)cc1Cl,Potency,[1],inactive
same,Potency,[2],inactive
CN(c1ccccc1)c1nc(N)c([N+](=O)[O-])c(N2CCCCC2)n1,Potency,[1],inactive
same,Potency,[2],inactive
CCOc1cc(S(=O)(=O)Nc2ccccc2CC)ccc1Cl,Potency,[1],inactive
same,activation,[2],"8.65% [at 17.1 µM, percent relative to cAMP agonist control]"
CN(C)S(=O)(=O)N(CC(=O)NCCSc1ccc(Cl)cc1)c1ccccc1,Potency,[1],inactive
same,Potency,[2],inactive
same,Potency,[3],inactive
O=C1CCCC2=C1CC(C(=O)OCc1ccccc1)C(=O)N2Cc1ccccc1 (configuration not stated),Potency,[1],inactive
same,activation,[2],"0% [at 17.1 µM, percent relative to cAMP agonist control]"
same,Potency,[3],inactive
COC(=O)c1ccc2c(=O)n(CCCCCC(=O)N3CCN(c4cc(C)ccc4C)CC3)c(=O)[nH]c2c1,Potency,[1],inactive
same,Potency,[2],inactive
same,Potency,[3],inactive
Cc1cc(C)cc(OCC(=O)OCC(=O)NC2CCCCCCC2)c1,Potency,[1],inactive
same,Potency,[2],inactive
same,Potency,[3],inactive
CC(C)C[C@@H](COc1ccccc1)N1CCN(CCc2ccccc2)CCC1=O,Potency,[1],inactive
same,Potency,[2],inactive
C/C=C\C=C/C(=O)Nc1cccc(C2=NOC3(C2)C[C@H](C(N)=O)N(C(=O)c2ccc(OC)cc2)C3)c1 (some centres not stated),Potency,[1],inactive
same,Potency,[2],inactive
CCCCNC(=O)C[C@@H]1C[C@@]2(C(=O)OC)CCCCC=C2N(Cc2cccc3ccccc23)C1=O,Potency,[1],inactive
same,Potency,[2],inactive
Cc1ccccc1NS(=O)(=O)c1ccc2c3c(cccc13)C(=O)N2C,Potency,[1],inactive
same,Potency,[2],inactive
Cc1cccc(N2CCCC2=Nc2ccc(Br)cc2C#N)c1,Potency,[4],inactive
same,Potency,[5],inactive
same,Potency,[7],inactive
Cc1onc(-c2ccccc2Cl)c1C(=O)OCc1cnc(Cl)s1,Potency,[1],inactive
Cc1ccc(-c2cc(C(=O)Nc3ccncc3)c3ccccc3n2)cc1,Potency,[1],inactive
same,Potency,[2],inactive
CC[N+](C)(C)c1ccc(/C=C/c2ccnc3ccccc23)cc1,Potency,[1],inactive
same,Potency,[2],inactive
COc1ccc(OCCC(=O)OCC(=O)Nc2ccc(S(=O)(=O)N3CCOCC3)cc2)cc1,Potency,[1],inactive
same,activation,[2],"0% [at 17.1 µM, percent relative to cAMP agonist control]"
same,Potency,[3],inactive
CC1CC(C)CN(C(=S)SCc2nc(N)nc(Nc3ccccc3)n2)C1 (configuration not stated),Potency,[1],inactive
same,Potency,[2],inactive
O=S1(=O)CCOC[C@H](CC2CCCCC2)N1Cc1cccc(C(F)(F)F)c1,Potency,[1],inactive
same,activation,[2],"4.69% [at 17.1 µM, percent relative to cAMP agonist control]"
same,Potency,[3],inactive
O=C(CCN1C(=O)/C(=C/c2ccc3c(c2)OCO3)SC1=S)Nc1ccc(C(=O)O)cc1,Potency,[1],inactive
same,Potency,[2],inactive
CC(C)Oc1cc(F)ccc1-c1cc(C(=O)Nc2ccc(C(C)C)cc2)[nH]n1,Potency,[1],inactive
same,Potency,[2],inactive
same,Potency,[3],inactive
O=C(O)c1ccc(COc2ccccc2/C=C2/NC(=O)N(c3cccc(Cl)c3)C2=O)cc1,Potency,[8],10 µM (active)
same,Potency,[4],37.9 µM (active)
same,Potency,[5],inactive
O=C(c1[nH]c(C(F)(F)F)nc1-c1ccccc1)N1CCC(C(O)(c2ccccc2)c2ccccc2)CC1,Potency,[1],inactive
same,Potency,[2],inactive
same,Potency,[3],inactive
Cn1cc([C@]2(O)C(=O)Nc3ccc(Br)cc32)c2ccccc21,Potency,[1],inactive
same,Potency,[2],inactive
CCc1noc(C)c1C(=O)Nc1nc2c(C)cc(C)cc2s1,Potency,[1],inactive
same,Potency,[2],inactive
c1ccc(C(c2cccs2)c2c[nH]c3ccccc23)cc1 (configuration not stated),Potency,[1],inactive
CN1CC=C2C(C#N)=C(N)C(C#N)(C#N)[C@H](c3cccc(Cl)c3)C2C1 (some centres not stated),"activity change, negative = inhibition",[9],-16.2% [at 17.2 µM]
same,outcome,[10],inactive
same,Potency,[11],> 20.6 µM
same,Potency,[4],inactive
same,Potency,[5],inactive
CCOc1cc(/C=N/Nc2ccc(C(=O)O)cc2)ccc1OC(=O)c1ccccc1C,Potency,[1],inactive
same,Potency,[2],inactive
CCc1nc2c(OCc3ccc(C(F)(F)F)cc3)cccn2c1N(C)C(=O)CC(C)C,Potency,[1],inactive
COc1cc(S(=O)(=O)NC2CCCCC2C)ccc1Cl (configuration not stated),Potency,[1],inactive
same,Potency,[2],inactive
same,Potency,[3],inactive
c1ccc(-c2onc(-c3ccco3)c2-c2ccc3[nH]ccc3c2)cc1,Potency,[1],inactive
same,Potency,[2],inactive
FC(F)(F)c1ccc(CSc2nccn2-c2ccccc2)cc1,Potency,[1],inactive
Cc1ccc(S(=O)(=O)Oc2cccc(/C=N/Nc3ccc(C(=O)O)cc3)c2)cc1,Potency,[1],inactive
same,Potency,[2],inactive
CCc1ccc(-c2cc(C)no2)cc1S(=O)(=O)N1CCC(C)CC1,Potency,[1],inactive
same,Potency,[2],inactive
CC(C)C[C@H]1COCCS(=O)(=O)N1Cc1cccc(C(F)(F)F)c1,Potency,[1],inactive
same,Potency,[2],inactive
same,Potency,[3],inactive
CCCCC[C@H]1CN(Cc2ccccc2)C(=O)[C@@H]1CC(=O)NCc1ccc(OC)cc1,Potency,[1],inactive
same,Potency,[2],inactive
same,Potency,[3],44.1 µM (active)
O=C(Nc1cccc(NC(=O)c2cccs2)c1)c1ccc(Br)o1,Potency,[1],inactive
same,Potency,[2],inactive
same,Potency,[3],inactive
COc1ccc(S(=O)(=O)N2CCCCC2)cc1NC(=O)c1c(F)cccc1Cl,Potency,[1],inactive
same,Potency,[2],inactive
same,Potency,[3],inactive
O=C1NC[C@H](Cc2ccccc2)N(C[C@@H]2CCCN2C[C@H](Cc2ccc(O)cc2)N2C[C@H](Cc3ccc(O)cc3)N(CC3CCCCC3)C(=O)C2=O)C1=O,Potency,[1],inactive
same,activation,[2],"15.7% [at 17.1 µM, percent relative to cAMP agonist control]"
same,Potency,[3],inactive
